The source of these data is PubChem BioAssay (Tox21).

Each structure is given as a SMILES string. Unmarked numbers belong to inactive results. Results filed as inconclusive are left out. Calls of active or inactive are those of the source. Unless noted, calls come from the whole dose curve; as a rule, active = well fitted curve in the direction sought with a large enough effect in the repeat runs; inconclusive = weak or mixed curves; inactive = no such curve, though single readings can be large; an effect the other way counts as inactive or inconclusive.

The target in test [1] is Thyrotropin receptor (Homo sapiens) (UniProt P16473). Description: qHTS assay to identify small molecule antagonists of the thyroid stimulating hormone receptor (TSHR) signaling pathway (AID 1259385; calls by dose curve; note: nearly all actives have a fitted effect of over 20% in size). The gist of the method: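 TSHR-HEK293 cells were plated and held 18 h at 37C/5% CO2, then given compound plus Ro20-1724 and stimulated with TSH at 1.5 ng/mL final. After 30 min at room temperature, cAMP was detected with cAMP-d2/anti-cAMP-cryptate (1 h) by fluorescence.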
Chain of Thyrotropin receptor (Homo sapiens) (P16473 whole entry, looked up): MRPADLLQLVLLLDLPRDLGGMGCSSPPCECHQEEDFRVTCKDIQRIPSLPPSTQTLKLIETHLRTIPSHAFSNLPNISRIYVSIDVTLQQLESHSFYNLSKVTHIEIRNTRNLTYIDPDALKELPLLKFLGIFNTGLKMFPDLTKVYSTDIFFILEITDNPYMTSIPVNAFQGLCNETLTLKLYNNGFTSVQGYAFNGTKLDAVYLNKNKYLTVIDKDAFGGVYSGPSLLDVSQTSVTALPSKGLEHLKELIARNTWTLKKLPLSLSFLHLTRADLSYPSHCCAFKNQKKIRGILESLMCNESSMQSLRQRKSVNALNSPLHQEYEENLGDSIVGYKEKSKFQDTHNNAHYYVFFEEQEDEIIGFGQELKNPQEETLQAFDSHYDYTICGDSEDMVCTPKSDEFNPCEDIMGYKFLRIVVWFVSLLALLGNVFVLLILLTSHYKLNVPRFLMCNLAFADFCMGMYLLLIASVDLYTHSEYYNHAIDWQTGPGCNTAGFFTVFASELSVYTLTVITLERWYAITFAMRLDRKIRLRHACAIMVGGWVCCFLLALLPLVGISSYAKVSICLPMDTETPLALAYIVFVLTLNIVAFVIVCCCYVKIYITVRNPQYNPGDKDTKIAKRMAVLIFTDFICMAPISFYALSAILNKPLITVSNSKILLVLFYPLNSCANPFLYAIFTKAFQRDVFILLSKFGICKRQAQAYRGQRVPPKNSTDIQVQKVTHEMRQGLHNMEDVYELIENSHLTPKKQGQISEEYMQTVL
A general note: Quantitative high-throughput screening tests each substance at several concentrations.

Test [2] can be described thus: qHTS assay to identify small molecule agonists of the estrogen receptor alpha (ER-alpha) signaling pathway in the presence of an antagonist - cell viability counter screen (AID 1259386).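 Note: series mostly up to about 92 µM; cells exposed to compounds for 22 h at 37 °C before the viability read; nearly all actives have a fitted effect of over 30% in size.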 The gist of the method:
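Cell viability in VM7Luc4E2 cells (endogenous full-length ER-alpha) measured by CellTiter-Fluor fluorescence in the same wells as the luciferase screen. Cells pre-cultured 5 days in charcoal-stripped serum, then treated 22 h with compounds at 15 concentrations plus 10.0nM ICI-182,780.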

Test [3] addresses Progesterone receptor (Homo sapiens) (UniProt P06401). Briefly: qHTS assay to identify small molecule antagonists of the progesterone receptor (PR) signaling pathway (AID 1346795; active = well fitted inhibition curve with a large enough effect in the signal ratio in the repeat runs, not every such curve was filed as active; the % refers to the signal ratio; note: potency is the fitted concentration of half-maximal effect). The procedure, abridged: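 Antagonist mode: compounds tested against 1 nM (final) promegestone stimulation in HEK293T cells expressing PR-UAS-bla reporter, 16 hr at 37C, 5% CO2; beta-lactamase activity detected via B/G FRET substrate after 2 hr at room temperature.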

A short description of test [4]: qHTS assay to identify small molecule antagonists of the progesterone receptor (PR) signaling pathway - cell viability counter screen (AID 1346798). Note: series mostly up to about 92 µM; nearly all actives have a fitted effect of over 50% in size. The procedure, abridged: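 Counter screen for cytotoxicity: viability of PR-UAS-bla HEK293T cells was measured with CellTiter-Glo luminescence following 16 hr compound exposure in the presence of R5020.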
Test [5] is described as follows: qHTS assay to identify small molecule antagonists of the TGF-beta/Smad signaling pathway - cell viability counter screen (AID 1346824). Note: nearly all actives have a fitted effect of over 50% in size. The procedure, abridged:
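SBE-bla HEK 293T cells were plated overnight at 37 C, then given compounds in DMSO plus TGF-beta1 (added as 0.25 ng/mL solution) for 5 hr. After the bla read, CellTiter-Glo was added to the same wells and luminescence read after 30 min at room temperature.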

A short description of test [6]: qHTS assay to identify small molecule agonists of the TGF-beta/Smad signaling pathway - cell viability counter screen (AID 1346829). Note: top concentration of the series differs between compounds; nearly all actives have a fitted effect of over 45% in size. The gist of the method: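 Cytotoxicity counter screen: CellTiter-Glo luminescence (30 min, room temperature) measured in the SBE-bla HEK 293T reporter wells after 5 hr compound treatment at 37 C and the 2 hr substrate step.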
The nature of test [7]: qHTS assay to identify small molecule agonists of the TGF-beta/Smad signaling pathway (AID 1346859; active = well fitted activation curve with a large enough effect in the signal ratio in the repeat runs, not every such curve was filed as active; the % refers to the signal ratio; note: series mostly up to about 77 µM). The procedure, abridged: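 Reporter line: HEK 293T with stably integrated SBE-controlled beta-lactamase. Compound exposure lasts 5 hr at 37 C and 5% CO2; substrate loading follows for 2 hr at room temperature, with emission read at 460 and 530 nm.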
For test [8], the target named is Thyrotropin-releasing hormone receptor (Homo sapiens) (UniProt P34981). Briefly: qHTS assay to identify small molecule antagonists of the thyrotropin-releasing hormone receptor (TRHR) signaling pathway (AID 1346877; active = well fitted inhibition curve with a large enough effect in the repeat runs, not every such curve was filed as active; note: series mostly up to about 51 µM). The gist of the method: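 TRHR-expressing HEK293 cells loaded with calcium dye for 2 h at 37 C; compounds pre-incubated 5 min at room temperature before TRH challenge at 1 nM final. Intracellular calcium fluorescence read kinetically for 3 min; 15 concentrations in triplicate.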
Chain of Thyrotropin-releasing hormone receptor (Homo sapiens) (P34981 whole entry, looked up): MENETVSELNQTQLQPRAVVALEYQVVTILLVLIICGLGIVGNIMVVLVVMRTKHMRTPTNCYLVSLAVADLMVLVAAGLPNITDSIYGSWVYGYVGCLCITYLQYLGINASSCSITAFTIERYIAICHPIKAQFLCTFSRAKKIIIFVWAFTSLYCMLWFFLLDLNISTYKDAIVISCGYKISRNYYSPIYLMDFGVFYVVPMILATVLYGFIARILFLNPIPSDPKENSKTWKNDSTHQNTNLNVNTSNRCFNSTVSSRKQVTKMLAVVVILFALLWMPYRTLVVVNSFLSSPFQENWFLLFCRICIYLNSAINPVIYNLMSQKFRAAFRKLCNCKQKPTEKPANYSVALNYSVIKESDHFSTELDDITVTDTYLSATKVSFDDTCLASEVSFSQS

Test [9] has the same target. Description: qHTS assay to identify small molecule agonists of the thyrotropin-releasing hormone receptor (TRHR) signaling pathway (AID 1346891; calls by dose curve; note: series mostly up to about 58 µM). The gist of the method:
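Cells: TRHR-Hek293, seeded and incubated 18 h. Dye loading: 2 h at 37 °C. Compound added from DMSO stock by pin tool. Read-out: kinetic calcium fluorescence over 3 min.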

Test [10] in a line: Human pregnane X receptor (PXR) small molecule agonists, qHTS cell viability counter screen (AID 1346977). Note: nearly all actives have a fitted effect of over 50% in size. The procedure, abridged:
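Cytotoxicity counter screen run in the same wells as the PXR luciferase assay, using PXR-Luc HepG2 cells in charcoal-stripped serum medium. Viability: CellTiter-Fluor fluorescence after 24hr compound treatment.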

Test [11] is described as follows: Caspase-3/7 induction in HepG2 cells by small molecules, qHTS assay (AID 1346978). Note: nearly all actives have a fitted effect of over 15% in size. The gist of the method: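 Wild-type HepG2 cells (2,000/well) were settled 5 h at 37 C, 5% CO2, then exposed to compounds in DMSO for 17 h. Caspase-3/7 activity was read by luminescence 30 min after adding Caspase-Glo 3/7 reagent at room temperature.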
Test [12] in a line: Caspase-3/7 induction in CHO-K1 cells by small molecules, qHTS cell viability counter screen (AID 1346979). Note: nearly all actives have a fitted effect of over 35% in size. Note: potency is the fitted concentration of half-maximal effect. The gist of the method:
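Cytotoxicity counter screen run in parallel with the caspase-3/7 assay: CHO-K1 cells, 16hr compound treatment at 37C, then CellTiter-Fluor for 1hr before fluorescence reading.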

Test [13] can be described thus: Caspase-3/7 induction in CHO-K1 cells by small molecules, qHTS assay (AID 1346980). Note: nearly all actives have a fitted effect of over 15% in size. The procedure, abridged:
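Wild-type cells were seeded at 1,500 per well and settled 5 hr at 37 C, 5% CO2, then exposed to DMSO-dissolved compounds for 17 hr. Caspase-Glo 3/7 reagent was added, and luminescence was read after 30min at room temperature.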

Test [14] can be described thus: Caspase-3/7 induction in HepG2 cells by small molecules, qHTS cell viability counter screen (AID 1346981). Note: series mostly up to about 92 µM; nearly all actives have a fitted effect of over 30% in size. The procedure, abridged: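 Wild-type HepG2 cells, 2,000/well, settled 5 hr at 37 C, 5% CO2 before compound addition. Viability read by CellTiter-Fluor fluorescence, reagent added after 16 hr compound exposure, then 1 hr at 37C, in the same wells as the caspase read.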

The target of test [15] is Nuclear receptor subfamily 1 group I member 2 (Homo sapiens) (UniProt O75469). Description: Human pregnane X receptor (PXR) small molecule agonists, qHTS assay (AID 1346982). Note: nearly all actives have a fitted effect of over 35% in size. Note: potency is the fitted concentration of half-maximal effect. The procedure, abridged:
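PXR-Luc HepG2 reporter cells (CYP3A4-driven luciferase) in 5% charcoal-stripped FBS medium, plated 5 h before compound addition, then treated 24 h at 37C. Luciferase read by ONE-Glo luminescence after 30 min at room temperature.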

Test [16] addresses Progesterone receptor (Homo sapiens) (UniProt P06401). Briefly: qHTS assay to identify small molecule agonists of the progesterone receptor (PR) signaling pathway (AID 1346784; calls by dose curve; note: nearly all actives have a fitted effect of over 30% in size). The gist of the method: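 Cells (PR-UAS-bla HEK 293T, GripTite) were plated in assay medium containing 2% charcoal-stripped FBS and incubated 6 hr. Test compounds in DMSO were added for 16 hr at 37C. FRET substrate was then loaded for 2 hr at room temperature before fluorescence reading.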

The nature of test [17]: qHTS assay to identify small molecule agonists of the progesterone receptor (PR) signaling pathway - cell viability counter screen (AID 1346799; calls by dose curve; note: nearly all actives have a fitted effect of over 45% in size). The procedure, abridged: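 Cells (PR-UAS-bla HEK293T) are plated at 3,000/well in 2% charcoal-stripped FBS medium, rested 6 hr, dosed and incubated 16 hr at 37C. CellTiter-Glo is then added and luminescence measured after 30 min at room temperature.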

Test [18] has as its target Nuclear receptor subfamily 1 group I member 2 (Rattus norvegicus) (UniProt Q9R1A7). Briefly: Rat pregnane X receptor (rPXR) activation by small molecules, qHTS assay (AID 1346983). Note: nearly all actives have a fitted effect of over 20% in size. The settings on record: rPXR luciferase reporter cells, One-Glo luminescence, 24 h; stronger effect = higher value. The gist of the method: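 Cell-based rPXR luciferase reporter assay, 2,000 cells per well, rested 5hr at 37 C before compound addition in DMSO, then 24 hr at 37 C. One-Glo reagent was added and luminescence read after 30 min at room temperature.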

In test [19] the target is Nuclear receptor subfamily 1 group I member 2 (Homo sapiens) (UniProt O75469). Briefly: Human pregnane X receptor (PXR) activation by small molecules, qHTS assay (AID 1346985). Note: nearly all actives have a fitted effect of over 40% in size. The gist of the method:
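DPX-2 cells (HepG2 co-transfected with a PXR response element and a CYP3A4-promoter luciferase construct) were seeded at 2,000 per well, rested 5 hr at 37C, then exposed to DMSO-dissolved compounds for 24 hr. Activation was read as luciferase luminescence.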
% is set by controls: 0 for no effect and ±100 for the full control effect.

Chain of Progesterone receptor (Homo sapiens) (P06401 whole entry, looked up): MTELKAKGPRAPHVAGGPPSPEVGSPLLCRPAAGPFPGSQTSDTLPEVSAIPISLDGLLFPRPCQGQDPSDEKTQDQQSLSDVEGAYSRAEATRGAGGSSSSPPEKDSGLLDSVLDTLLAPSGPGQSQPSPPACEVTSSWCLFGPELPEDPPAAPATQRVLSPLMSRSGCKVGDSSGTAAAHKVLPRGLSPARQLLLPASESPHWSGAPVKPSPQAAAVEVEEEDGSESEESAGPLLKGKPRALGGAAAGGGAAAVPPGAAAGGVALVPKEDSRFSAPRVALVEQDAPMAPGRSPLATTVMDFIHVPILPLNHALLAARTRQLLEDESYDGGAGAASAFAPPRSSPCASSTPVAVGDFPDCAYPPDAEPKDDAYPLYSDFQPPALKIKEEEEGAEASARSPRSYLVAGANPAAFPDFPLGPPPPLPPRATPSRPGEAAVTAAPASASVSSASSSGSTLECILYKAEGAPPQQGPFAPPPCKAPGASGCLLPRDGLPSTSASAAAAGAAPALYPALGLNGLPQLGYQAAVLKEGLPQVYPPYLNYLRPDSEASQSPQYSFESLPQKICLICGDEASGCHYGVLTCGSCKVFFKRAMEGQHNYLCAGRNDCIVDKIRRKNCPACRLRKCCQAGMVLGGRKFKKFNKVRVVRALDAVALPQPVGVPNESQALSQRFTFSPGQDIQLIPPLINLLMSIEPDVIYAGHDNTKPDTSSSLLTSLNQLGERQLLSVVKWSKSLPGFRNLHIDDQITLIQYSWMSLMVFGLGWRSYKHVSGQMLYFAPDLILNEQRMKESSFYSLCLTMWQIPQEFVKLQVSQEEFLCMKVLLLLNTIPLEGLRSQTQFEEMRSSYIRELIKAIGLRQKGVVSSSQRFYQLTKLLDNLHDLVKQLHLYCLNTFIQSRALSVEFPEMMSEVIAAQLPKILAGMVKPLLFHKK
Chain of Nuclear receptor subfamily 1 group I member 2 (Homo sapiens) (O75469 whole entry, looked up): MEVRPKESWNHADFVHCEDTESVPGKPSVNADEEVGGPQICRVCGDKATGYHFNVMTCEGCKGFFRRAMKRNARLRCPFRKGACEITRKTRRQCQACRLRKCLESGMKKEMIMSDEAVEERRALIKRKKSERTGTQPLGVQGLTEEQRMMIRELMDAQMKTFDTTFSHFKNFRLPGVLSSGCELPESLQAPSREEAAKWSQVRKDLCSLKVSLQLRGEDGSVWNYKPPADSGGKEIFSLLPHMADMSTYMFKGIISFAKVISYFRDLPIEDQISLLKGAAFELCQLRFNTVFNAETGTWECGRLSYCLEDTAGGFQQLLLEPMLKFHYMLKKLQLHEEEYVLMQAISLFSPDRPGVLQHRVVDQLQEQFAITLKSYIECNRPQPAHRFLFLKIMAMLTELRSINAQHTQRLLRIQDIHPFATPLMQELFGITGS
Chain of Nuclear receptor subfamily 1 group I member 2 (Rattus norvegicus) (Q9R1A7 whole entry, looked up): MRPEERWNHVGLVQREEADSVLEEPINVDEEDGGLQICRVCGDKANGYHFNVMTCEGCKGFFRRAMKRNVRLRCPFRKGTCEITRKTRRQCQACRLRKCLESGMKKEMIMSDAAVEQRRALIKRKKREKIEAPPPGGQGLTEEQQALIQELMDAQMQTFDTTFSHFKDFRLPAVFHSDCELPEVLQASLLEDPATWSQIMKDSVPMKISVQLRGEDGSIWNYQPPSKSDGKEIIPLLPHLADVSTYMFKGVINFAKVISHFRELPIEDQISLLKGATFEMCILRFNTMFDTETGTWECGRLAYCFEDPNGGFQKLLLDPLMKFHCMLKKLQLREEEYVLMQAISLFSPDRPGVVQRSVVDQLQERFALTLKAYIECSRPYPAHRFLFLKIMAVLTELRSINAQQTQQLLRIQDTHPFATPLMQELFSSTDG

`O=C(O)c1cc(Cl)cc([N+](=O)[O-])c1Cl`: the result in [1], in test [5], in test [6], in [7], in [8] and in test [9] was inactive. In [13], the result was inactive. Moreover, the Potency result in [2], in test [3], in test [4], in [10], in test [11] and in test [12] was “inactive” in each case. Further, the Potency entry in test [14] and in test [15] was “inactive” throughout.
Regarding `CC(C)(C)c1cc(CCC(=O)NN)cc(C(C)(C)C)c1O`, the molecule was called inactive in test [1], in test [5], in [6], in test [7], in [8] and in test [9]. Further, the call in [13] was inactive. Further, the Potency entry in [16], in [3], in test [4], in [17], in test [10] and in [11] was “inactive” in each case. For the same molecule, the Potency entry in test [12] and in test [14] was “inactive” each time. In addition, in [15], the Potency was 34.4 µM (active).
On to `CCC(C)NC(N)=O` (configuration not stated), for which the molecule was called inactive in test [1], in test [5], in [6], in test [7], in test [8] and in [9]. Also, the Potency result in [2], in [4], in test [10], in [11], in test [12] and in [14] was “inactive” in each case. Also, the Potency result in test [15] was “inactive”.
Regarding `COCCOC(=O)C1=C(C)NC(C)=C(C(=O)OC(C)C)C1c1cccc([N+](=O)[O-])c1` (configuration not stated), the result in test [1], in [5], in [6], in test [7], in test [8] and in test [9] was inactive. Moreover, the Potency result in test [2], in test [4], in test [10] and in [11] was “inactive” each time. The Potency in test [3] is 10.6 µM (active); in test [12] it was 21.1 µM (active).
As for `CN(C)c1ccc(C=O)cc1`, the result in test [1], in test [5], in test [6], in [7], in test [8] and in test [9] was inactive. Further, the call in [13] was inactive. Also, the Potency result in test [16], in test [3], in test [4], in [17], in test [10] and in test [11] was “inactive” each time. Moreover, the Potency result in [12] and in test [14] was “inactive” in each case.
For `CC(C)CC(C)CC(C)CC(C)COC(=O)c1ccccc1C(=O)OCC(C)CC(C)CC(C)CC(C)C` (configuration not stated), the call in test [1], in test [5], in test [6], in [7], in test [8] and in test [9] was inactive. Further, the result in test [13] was inactive. Besides, the Potency entry in test [16], in test [3], in test [4], in [17], in test [10] and in test [11] was “inactive” in each case. Further, the Potency entry in test [12], in [14] and in test [15] was “inactive” in each case.
Take `CCCC/C=C\CCCCCCCCCC=O`: the result in test [1], in test [6], in [7], in [8], in test [9] and in test [13] was inactive. The Potency result in test [2], in test [4], in test [17], in test [10], in test [11] and in test [12] was “inactive” each time. The Potency result in test [14] is “inactive”.
Regarding `C[C@H](N)[C@H](O)c1cccc(O)c1`, the outcome in [1], in test [6], in [7], in test [8], in [9] and in test [13] was inactive. In addition, the Potency result in test [2], in [3], in [4], in [17], in test [10] and in [11] was “inactive” in each case. The Potency result in test [12], in [14], in [15] and in test [19] was “inactive” throughout. Also, the max activation in test [18] is -0.575%.
